High-throughput results deposited in PubChem by National Center for Advancing Translational Sciences (NCATS).
DT40 TDP1 CPT = growth inhibition of DT40 Tdp1-/-;hTDP1 cells with camptothecin (screen for TDP1 inhibitors); chicken DT40 Tdp1-/-;hTDP1 cells + 20 nM CPT, ATP luminescence, 48 h; Potency, µM (highest dose often 46.2 µM), without a hit: at the top dose activity change, negative = growth inhibition, most hits filed as inhibitors; 12% of 420,000 active; AID 686979; also: nearly all actives have a fitted effect of over 55% in size
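Chicken DT40 Tdp1-/- cells complemented with human TDP1, 400 cells/well, exposed to compounds plus 20 nM camptothecin for at least 48 h at 37 C; viability read as ATP content by CellTiter-Glo luminescence.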
KB-3-1 cytotox = kills parental KB-3-1 adenocarcinoma cells; KB-3-1 viability, CellTiter-Glo ATP luminescence, 72 h; Potency, µM (top dose mostly 46.1 µM), most hits filed as cytotoxic; 1.4% of 400,000 active; also: nearly all actives have a fitted effect of over 60% in size
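KB-3-1 cells, DMEM (no phenol red) + 10% FBS; compound by pin transfer, 72 h, 37 °C. Readout: CellTiter-Glo luminescence after 10 min. Data normalized, curve-fitted.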
HT1080 IDH1KD tx = kills HT-1080 cells with IDH1 knockdown; Potency, µM (highest dose often 46.1 µM), for the others: top-dose activity, negative = toxicity, actives largely listed as cytotoxic; HT-1080 IDH1 knockdown viability, ATP luminescence, 48 h; 2% of 360,000 active;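 also: 0% = DMSO wells and -100% = cell-free medium wells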
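Viability of IDH1-knockdown HT-1080 fibrosarcoma cells was assessed by CellTiter-Glo after 48 h at 37 °C with titrated compound; concentration-effect curves were classified by fit quality and response size.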
HT1080NT lethal = kills 2HG-producing HT-1080-NT fibrosarcoma cells. HT-1080-NT fibrosarcoma viability, CellTiter-Glo ATP luminescence, 48 h. Potency, µM (titrated, usually from 46.1 µM), for inactives: at the top dose activity, negative = less viability, hits mostly cytotoxic. 1.6% of 360,000 active;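 also: NT is the 2HG producing partner of a matched IDH1 knockdown line; 0% = DMSO-treated cells and -100% = media-only wells without cells; nearly all actives have a fitted effect of over 55% in size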
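Viability by CellTiter-Glo luminescence after 48 h compound exposure at 37C of HT-1080-NT cells (750/well, RPMI, 5% FBS). % activity scaled between DMSO wells and medium-only wells, then curve-fitted and categorized by curve class.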
KB-V1 MDR tox = KB-V1 MDR subline cytotoxicity | KB-V1 MDR cells viability, CellTiter-Glo, 72 h | Potency, µM (doses to about 46.1 µM), actives largely listed as cytotoxic | 3.4% of 400,000 active; also: nearly all actives have a fitted effect of over 60% in size
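Following 72 h at 37 degrees C with compound, KB-V1 cell viability was read by CellTiter-Glo luminescence, medium being phenol-red-free DMEM plus 10% FBS; concentration-response parameters came from normalized, curve-fitted qHTS data.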
TDP1 cell noCPT = qHTS for Inhibitors of human tyrosyl-DNA phosphodiesterase 1 (TDP1): qHTS in cells in absence of CPT; 15% of 420,000 active; Potency, µM (highest dose often 46.2 µM), inactives show top-dose activity change, negative = growth inhibition, hits mostly inhibitors; DT40 Tdp1-/- hTDP1 cells, no CPT, ATP luminescence, 48 h; also: nearly all actives have a fitted effect of over 55% in size
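Readout: luminescence from CellTiter-Glo after 30 min in the dark at RT. Cells: DT40 Tdp1-/- with stable hTDP1, 400/well. Exposure: compounds alone, ≥48 hr, 37 °C.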
Starred values were filed as active, the others as inactive; i = inactive; u = inconclusive; x = no result given. Shown are actives, neighbours in structure and some others; about 19% of the full set was active somewhere. Calls follow the shape of the dose curve; as a rule, active = well fitted curve in the direction sought with a large enough effect; inconclusive = small, poorly fitted or top-dose-only effect, or another doubt; inactive = no such curve, though single readings can be large; an effect the other way counts as inactive or inconclusive. Unless noted, % is scaled to controls: 0 for no effect and ±100 for the full control effect; potency is read from the fitted curve at half-maximal effect.

SMILES | DT40 TDP1 CPT | KB-3-1 cytotox | HT1080 IDH1KD tx | HT1080NT lethal | KB-V1 MDR tox | TDP1 cell noCPT
O=C(c1cccn1-c1nnc(N2CCCCC2)s1)N1CCN(c2ccc(Cl)cc2)CC1 | u | i | x | x | i | 25.9µM*
Cc1nc(-c2ccccc2)nc2[nH]ccc(=O)c12 | 13.4% | u | 10.8% | 25.0% | 9.2µM* | -5.3%
COc1ccccc1CNC(=O)CSc1cc(C)[nH]c(=O)n1 | -1.9% | i | x | x | i | 9.9%
CCc1ccc(NC(=S)N(CCCN2CCOCC2)Cc2ccccn2)cc1 | 1.6% | i | 1.6% | -1.3% | i | 2.0%
O=C1CN(C(=O)c2ccc(Br)o2)C(c2ccc(F)cc2)c2cc(Cl)ccc2N1 (configuration not stated) | 16.4µM* | i | u | u | i | u
CCN(CC(=O)NCc1ccc(F)cc1)C(=O)COc1ccc(C)c(C)c1 | -24.9% | i | -2.3% | 0.6% | 18.4µM* | u
COC(=O)c1c(NC(=S)Nc2cc(OC)c(Cl)cc2OC)sc2c1CCCCC2 | 5.1% | i | 15.5% | -7.9% | 20.6µM* | -2.2%
Oc1cccc2ccc(Nc3ccccn3)nc12 | 1.64µM* | 5.8µM* | 5.8µM* | 5.8µM* | u | 3.66µM*
CC(NCC(=O)Nc1ccccc1C(=O)NC1CC1)c1cccc(C(F)(F)F)c1 (configuration not stated) | u | i | -1.4% | -6.2% | i | u
CCOC(=O)C1=C(CN2CCN(C(=O)c3ccco3)CC2)NC(=O)NC1c1ccc(Cl)cc1 (configuration not stated) | u | i | -18.6% | -26.1% | u | u
CC(C)c1ccc(NC(=O)CN2C(=O)C3(SCC(=O)N3c3ccc(F)cc3)c3ccccc32)cc1 (configuration not stated) | u | u | x | x | i | u
C=CCn1c(CNC(=O)c2cccs2)nnc1SCc1ccc(Cl)cc1Cl | u | i | -26.9% | -15.7% | i | u
O=C1CCCC2=C1C1(CCSCC1)N=C(Nc1nc3ccccc3o1)N2 | x | i | x | x | i | x
Cc1cccc(C)c1-n1ncc(C(=O)NCCCN2CCC(C)CC2)c1C1CCN(C(=O)OC(C)(C)C)CC1 | u | u | x | x | i | 20.6µM*
CCN(CC(=O)NCc1ccc(F)cc1)C(=O)COc1ccc2ccccc2c1 | u | i | 2.0% | -3.6% | 14.6µM* | -28.7%
CCOC(=O)c1cnc2ccc(OC)cc2c1NCCc1ccc(OC)c(OC)c1 | 6.51µM* | i | 7.3% | 2.7% | u | 7.31µM*
COc1cccc(OCc2cc(/C=N/NC(=O)c3ccn[nH]3)ccc2OC)c1 | u | u | -18.0% | -23.2% | u | 25.9µM*
Cc1ccc(/C=C/c2nc3ccccc3n2S(=O)(=O)c2cccc(Cl)c2)cc1 | 13µM* | x | x | x | x | 10.3µM*
CCCCCCS(=O)[C@H]1CS(=O)(=O)C[C@@H]1S(=O)CCCCCC (some centres not stated) | 23.1µM* | i | 0.2% | -4.2% | i | u
O=C1c2ccc(-c3ccc(Cl)c(C(F)(F)F)c3)cc2S(=O)(=O)c2cccc(C(=O)N3CCN(c4ccc(Cl)cn4)CC3)c21 | u | i | 2.9% | 1.2% | i | 13µM*
O=C(c1cccc(S(=O)(=O)NCc2ccccc2)c1)N1CCCC1 | 4.0% | i | 15.1% | 12.8% | i | 11.1%
Cc1ccccc1NC(=O)c1cccc(NC(=O)c2ccco2)c1 | 1.9% | i | 10.3% | 8.3% | i | -2.3%
CC(=NNC(=S)N1CCCC1)c1ccccn1 | -82.6% | u | u | u | u | -90.0%
COc1ccc(Oc2ccc(N/C=C3/CCCC3=O)cc2)cc1 | u | i | -13.5% | -17.2% | i | u
